Positions count from the first letter of the chain named.
Legend:
Assay in all cases: protein-binding microarray (PBM); PBM: ~300 nM protein, 6 mM HEPES pH 7.8, 80 mM KCl, 0.5 mM EDTA, 0.5 mM EGTA, 6% glycerol, 35 ng/ul poly-dIdC, 1% milk, 1 h, room temperature; Ap Aiptasia and Nv Nematostella (sea anemones) / Co Capsaspora / Aq Amphimedon (sponge) / Dm Drosophila / Hu human; RHD is the Rel homology domain; high values mean tight binding
Conditions in all cases: dsDNA, one strand shown
[1] = biological target: T1, GST-Ap-NF-kB RHD (Exaiptasia pallida (Aiptasia), UniProt A0A913YAJ5 2-422)
T1 sequence: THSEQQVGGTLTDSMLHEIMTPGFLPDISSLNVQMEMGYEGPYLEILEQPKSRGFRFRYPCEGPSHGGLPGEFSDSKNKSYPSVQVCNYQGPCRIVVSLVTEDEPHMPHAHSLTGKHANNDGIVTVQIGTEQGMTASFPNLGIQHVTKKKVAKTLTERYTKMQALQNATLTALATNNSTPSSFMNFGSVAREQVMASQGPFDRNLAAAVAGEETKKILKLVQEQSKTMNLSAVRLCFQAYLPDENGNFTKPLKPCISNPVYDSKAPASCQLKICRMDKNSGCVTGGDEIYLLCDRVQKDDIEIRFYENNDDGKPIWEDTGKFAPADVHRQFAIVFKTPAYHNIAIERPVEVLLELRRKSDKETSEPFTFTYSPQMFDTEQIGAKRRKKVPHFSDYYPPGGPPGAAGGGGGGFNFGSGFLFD

[2] = biological target: T2, GST-Nv-NF-kB (Cys allele) (Nematostella vectensis, UniProt E5G601 2-411)
T2 sequence: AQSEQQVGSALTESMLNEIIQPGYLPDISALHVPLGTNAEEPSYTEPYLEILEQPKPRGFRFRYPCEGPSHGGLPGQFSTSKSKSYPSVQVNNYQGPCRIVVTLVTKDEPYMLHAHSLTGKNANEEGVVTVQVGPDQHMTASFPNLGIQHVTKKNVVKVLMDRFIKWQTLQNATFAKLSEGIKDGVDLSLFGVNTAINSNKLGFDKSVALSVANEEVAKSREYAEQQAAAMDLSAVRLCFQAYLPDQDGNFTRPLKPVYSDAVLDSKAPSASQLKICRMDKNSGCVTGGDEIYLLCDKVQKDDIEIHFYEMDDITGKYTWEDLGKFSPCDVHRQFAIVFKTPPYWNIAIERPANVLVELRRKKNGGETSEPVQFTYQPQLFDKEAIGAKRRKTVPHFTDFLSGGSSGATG

[3] = biological target: T3, GST-Nv-NF-kB (Ser allele) (Nematostella vectensis, UniProt A7UNT2 2-411)
T3 sequence: T2 sequence with Q21R, C66S, S207N, E215Q, V217A, E225K, A268E, D399E

[4] = biological target: T4, GST-Co-NF-kB (Capsaspora owczarzaki, UniProt F1ARL5 200-546)
T4 sequence: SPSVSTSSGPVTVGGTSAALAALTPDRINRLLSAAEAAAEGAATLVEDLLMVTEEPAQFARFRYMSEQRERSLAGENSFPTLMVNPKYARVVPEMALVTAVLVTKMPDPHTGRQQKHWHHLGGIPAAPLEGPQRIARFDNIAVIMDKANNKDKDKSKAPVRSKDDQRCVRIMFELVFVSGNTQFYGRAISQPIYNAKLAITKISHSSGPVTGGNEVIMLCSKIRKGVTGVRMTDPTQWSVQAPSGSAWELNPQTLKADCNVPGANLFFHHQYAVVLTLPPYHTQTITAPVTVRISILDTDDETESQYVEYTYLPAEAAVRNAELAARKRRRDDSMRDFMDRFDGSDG

[5] = biological target: T5, GST-Dm-Relish (Drosophila melanogaster, UniProt Q94527 99-473)
T5 sequence: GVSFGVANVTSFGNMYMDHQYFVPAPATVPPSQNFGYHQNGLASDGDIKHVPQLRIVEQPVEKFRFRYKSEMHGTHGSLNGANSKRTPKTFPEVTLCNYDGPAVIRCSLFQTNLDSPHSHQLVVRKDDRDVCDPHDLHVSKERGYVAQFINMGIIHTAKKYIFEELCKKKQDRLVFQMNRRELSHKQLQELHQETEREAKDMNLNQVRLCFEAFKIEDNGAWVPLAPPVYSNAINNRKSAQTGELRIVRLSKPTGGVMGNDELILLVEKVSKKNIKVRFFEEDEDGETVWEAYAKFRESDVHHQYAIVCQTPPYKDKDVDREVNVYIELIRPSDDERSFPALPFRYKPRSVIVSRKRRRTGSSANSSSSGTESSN

[6] = biological target: T6, GST-Aq-NF-kB (Amphimedon queenslandica, UniProt A9Y5G7 2-389)
T6 sequence: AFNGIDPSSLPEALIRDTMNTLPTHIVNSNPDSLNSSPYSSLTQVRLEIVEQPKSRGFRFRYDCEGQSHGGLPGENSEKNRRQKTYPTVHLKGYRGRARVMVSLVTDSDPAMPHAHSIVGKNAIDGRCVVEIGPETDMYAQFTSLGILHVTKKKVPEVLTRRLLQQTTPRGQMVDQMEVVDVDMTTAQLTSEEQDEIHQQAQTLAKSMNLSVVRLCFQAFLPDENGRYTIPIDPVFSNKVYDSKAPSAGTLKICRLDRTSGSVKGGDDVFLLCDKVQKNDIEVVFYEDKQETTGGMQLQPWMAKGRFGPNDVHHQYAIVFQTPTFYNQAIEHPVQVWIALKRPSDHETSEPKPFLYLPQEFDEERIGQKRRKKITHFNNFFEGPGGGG

[7] = biological target: GST-Hu-p50 (Homo sapiens, UniProt P19838 7-356)
Chain of GST-Hu-p50 (P19838 7-356): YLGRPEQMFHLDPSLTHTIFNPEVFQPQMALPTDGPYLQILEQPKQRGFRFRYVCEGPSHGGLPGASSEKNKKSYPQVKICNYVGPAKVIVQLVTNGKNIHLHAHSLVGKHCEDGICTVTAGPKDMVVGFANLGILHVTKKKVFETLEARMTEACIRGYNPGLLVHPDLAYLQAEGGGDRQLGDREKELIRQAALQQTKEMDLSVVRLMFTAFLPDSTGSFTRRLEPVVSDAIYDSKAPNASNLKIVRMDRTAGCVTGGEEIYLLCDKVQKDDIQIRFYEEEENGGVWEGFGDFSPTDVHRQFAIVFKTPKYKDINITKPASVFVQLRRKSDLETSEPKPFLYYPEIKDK

Sequence	binding signal [1] [z-score]	binding signal [2] [z-score]	binding signal [3] [z-score]	binding signal [4] [z-score]	binding signal [5] [z-score]	binding signal [6] [z-score]	binding signal [7] [z-score]
CCGATTAACATCAGGAAAACCCCTGATGTTAATCGGGTCTTGATTCGCTTGACGCTGCTG	8.2	8.89	6.66	2.41	8.77	9.24	7.4
CCGATTAACATCACAAAGTCCCCTGATGTTAATCGGGTCTTGATTCGCTTGACGCTGCTG	7.77	7.32	7.65	2.97	7.95	6.4	6.44
CCGATTAACATCAGATTTCCCCCTGATGTTAATCGGGTCTTGATTCGCTTGACGCTGCTG	8.72	8.96	10.8	11	6.42	7.34	7.39
CCGATTAACATCAGGGTGGGAAATGATGTTAATCGGGTCTTGATTCGCTTGACGCTGCTG	2.06	3.1	2.77	3.37	1.62	2.27	2.15
CCGATTAACATCAGAATTTCCCATGATGTTAATCGGGTCTTGATTCGCTTGACGCTGCTG	3.88	5.46	4.83	4.63	3.42	5.17	4.04
CCGATTAACATCAGGGGAAAGGATGATGTTAATCGGGTCTTGATTCGCTTGACGCTGCTG	4.44	5.7	6.71	4.77	1.2	4.14	3.87
CCGATTAACATCAAAAAGTCCCGTGATGTTAATCGGGTCTTGATTCGCTTGACGCTGCTG	7.34	9.76	8.57	2.47	9	8.05	6.44
CCGATTAACATCAGGGGTTCCCATGATGTTAATCGGGTCTTGATTCGCTTGACGCTGCTG	4.04	2.36	1.37	1.64	10	4.49	2.64
CCGATTAACATCAGGGGATTTAATGATGTTAATCGGGTCTTGATTCGCTTGACGCTGCTG	7.05	8.23	9.99	3.58	7.98	6	6.98
